Inconclusive results are not listed. The source made the active and inactive calls. Unless noted, the call rests on the fitted dose curve; in most records, active means well fitted curve in the direction sought with a large enough effect; inconclusive means small, poorly fitted or top-dose-only effect, or another doubt; inactive means no such curve, though single readings can be large; an effect the other way counts as inactive or inconclusive.
Columns and labels:
[1] = biological target: ATP-dependent 6-phosphofructokinase (Trypanosoma brucei brucei) (UniProt O15648); assay: qHTS Assay to Find Inhibitors of T. brucei phosphofructokinase: hit validation (AID 492961);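 further: luminescence reports ADP formed as PFK phosphorylates fructose-6-phosphate with ATP; on the % scale 0 is the no-effect control and ±100 the full control effect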
Summary of the method: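 Compounds titrated; %activity normalized to 0x and 1x enzyme controls, curve-fitted. Readout: ADP-Glo luminescence after 45 min room-temperature reaction of 1.25 nM PFK, 0.1 mM ATP, 0.5 mM F6P, pH 8.0.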

[2] = biological target: Lysosomal acid glucosylceramidase (Homo sapiens) (UniProt P04062); assay: Glucocerebrosidase-p2 (AID 348; in the data active means potency below about 10 µM; further: potency means the concentration at half of the fitted maximal effect); conditions: purified GBA, blue fluorogenic substrate, 40 min
Lysosomal acid glucosylceramidase (Homo sapiens), sequence (P04062 whole entry, looked up): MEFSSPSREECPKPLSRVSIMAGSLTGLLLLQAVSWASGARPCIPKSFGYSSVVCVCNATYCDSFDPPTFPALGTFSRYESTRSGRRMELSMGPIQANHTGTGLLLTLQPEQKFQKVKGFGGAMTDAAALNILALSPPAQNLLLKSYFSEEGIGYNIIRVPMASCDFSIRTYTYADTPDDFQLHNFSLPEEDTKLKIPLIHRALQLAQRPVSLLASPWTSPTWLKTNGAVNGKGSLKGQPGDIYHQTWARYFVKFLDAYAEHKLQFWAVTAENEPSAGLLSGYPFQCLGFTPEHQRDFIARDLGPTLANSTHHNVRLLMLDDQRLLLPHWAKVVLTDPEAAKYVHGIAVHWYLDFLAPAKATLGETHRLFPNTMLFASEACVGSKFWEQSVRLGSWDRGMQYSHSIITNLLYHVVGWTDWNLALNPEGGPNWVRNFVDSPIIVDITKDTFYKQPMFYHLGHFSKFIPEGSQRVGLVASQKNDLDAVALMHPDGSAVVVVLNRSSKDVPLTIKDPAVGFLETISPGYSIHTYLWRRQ
Summary of the method: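 Normal human glucocerebrosidase (0.2 nM) with blue fluorogenic substrate (80 uM final) in citrate/phosphate pH 5.9 with 10mM sodium taurocholate, 0.01% tween-20; 40 min RT, NaOH/glycine stop; fluorescence Ex 365/Em 440; AC50 from a titration from 0.6 nM upwards.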

[3] = AP1 Signaling Pathway (AID 357; active means well fitted curve in either direction with a large enough effect, not every such curve was filed as active;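 further: ME-180 reporter cells stimulated with EGF at its EC50 level; on the % scale 0 is the no-effect control and ±100 the full control effect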); conditions: ME-180 AP-1-bla reporter, EGF-induced, beta-lactamase ratio, 5 h; at 7.69 µM (top of the series) unless noted
Summary of the method: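 Cells are seeded overnight, exposed to compound titrations and an EC50 level of EGF for 5 hours at 37 °C, then loaded with CCF4 dye for 2.5 hours. Beta-lactamase activity under the AP-1 element is read as a blue/green ratio.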

[4] = biological target: Glucocorticoid receptor (Homo sapiens) (UniProt P04150); assay: GR-GFP Redistribution (AID 450;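 active means compounds whose dose series gives a full or clear partial fitted curve of increased nuclear translocation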; further: potency means the concentration at half of the fitted maximal effect); conditions: U2OS GR-GFP nuclear translocation, laser cytometry, 2 h
Glucocorticoid receptor (Homo sapiens), sequence (P04150 whole entry, looked up, the tested form may be a part): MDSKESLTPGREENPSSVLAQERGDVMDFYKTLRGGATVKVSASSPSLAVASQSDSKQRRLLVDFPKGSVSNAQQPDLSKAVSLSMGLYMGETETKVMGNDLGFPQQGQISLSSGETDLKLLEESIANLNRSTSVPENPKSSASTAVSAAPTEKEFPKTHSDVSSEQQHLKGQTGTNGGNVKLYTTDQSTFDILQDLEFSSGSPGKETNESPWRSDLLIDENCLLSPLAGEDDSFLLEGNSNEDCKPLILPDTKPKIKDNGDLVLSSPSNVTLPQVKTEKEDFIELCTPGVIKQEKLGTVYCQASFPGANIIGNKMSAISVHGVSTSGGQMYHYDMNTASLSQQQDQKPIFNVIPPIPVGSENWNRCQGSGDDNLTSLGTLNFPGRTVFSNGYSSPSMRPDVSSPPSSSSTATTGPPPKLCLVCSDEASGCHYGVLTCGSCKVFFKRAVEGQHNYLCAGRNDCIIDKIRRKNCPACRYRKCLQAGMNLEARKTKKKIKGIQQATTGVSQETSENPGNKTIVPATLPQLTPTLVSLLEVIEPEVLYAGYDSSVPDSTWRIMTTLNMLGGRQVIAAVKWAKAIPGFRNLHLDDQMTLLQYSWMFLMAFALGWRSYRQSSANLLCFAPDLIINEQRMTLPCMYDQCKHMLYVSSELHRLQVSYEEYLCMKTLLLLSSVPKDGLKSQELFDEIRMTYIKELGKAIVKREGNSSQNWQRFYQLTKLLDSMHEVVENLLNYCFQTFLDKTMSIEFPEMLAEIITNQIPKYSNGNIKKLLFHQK

[5] = biological target: Mitogen-activated protein kinase 10 (Mus musculus) (UniProt Q61831); assay: JNK3 AlphaScreen Assay (AID 530; active means well fitted curve in either direction with a large enough effect, not every such curve was filed as active;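 further: kinase came from lysate of stimulated human HepG2 cells; signal reports phosphorylation of biotinylated GST-cJun 1-79 at Ser73 with 10 µM ATP; on the % scale 0 is the no-effect control and ±100 the full control effect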)
Summary of the method: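 HepG2 lysate (IL-1b/TNFa pre-activated) + biotin-GST-cJun 1-79 + anti-pSer73 cJun; cpd titration, 15 min RT; ATP 10 uM start; Tris pH 7.6, MgCl2, DTT, vanadate; beads in EDTA buffer; AlphaScreen.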

[6] = biological target: Dual specificity protein kinase CLK4 (Homo sapiens) (UniProt Q9HAZ1); assay: qHTS Assay for Inhibitors of CDC-like Kinase 4 (Kinase-Glo Assay) (AID 1770); further: nearly all actives have a fitted effect of over 65% in size; further: potency means the concentration at half of the fitted maximal effect
Dual specificity protein kinase CLK4 (Homo sapiens), sequence (Q9HAZ1 whole entry, looked up): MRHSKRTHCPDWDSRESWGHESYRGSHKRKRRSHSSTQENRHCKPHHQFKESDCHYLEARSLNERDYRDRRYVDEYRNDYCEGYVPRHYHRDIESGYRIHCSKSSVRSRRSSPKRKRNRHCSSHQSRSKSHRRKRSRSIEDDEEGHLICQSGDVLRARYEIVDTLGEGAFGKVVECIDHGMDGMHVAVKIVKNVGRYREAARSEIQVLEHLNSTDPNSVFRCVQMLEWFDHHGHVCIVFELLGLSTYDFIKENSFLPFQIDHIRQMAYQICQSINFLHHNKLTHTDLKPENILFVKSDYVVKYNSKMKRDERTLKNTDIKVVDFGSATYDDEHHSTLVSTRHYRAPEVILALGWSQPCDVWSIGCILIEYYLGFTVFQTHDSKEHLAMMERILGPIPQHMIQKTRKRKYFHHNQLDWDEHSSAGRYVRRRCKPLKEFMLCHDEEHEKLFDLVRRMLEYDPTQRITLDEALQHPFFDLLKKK
Summary of the method: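 25 nM Clk4 with 100 uM RS repeat peptide and 1 uM ATP (final) in Tris pH7.5, 10 mM MgCl2, 4.5 h at room temperature. Remaining ATP measured by Kinase-Glo luciferase luminescence.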

[7] = biological target: Dual specificity protein kinase CLK4 (Homo sapiens) (UniProt Q9HAZ1); assay: qHTS Assay for Inhibitors of CDC-like Kinase 4 (ADP-Glo Assay) (AID 1771); further: nearly all actives have a fitted effect of over 70% in size; further: potency means the concentration at half of the fitted maximal effect
Summary of the method: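 25 nM Clk4, 100 uM RS peptide, 1 uM ATP (final); 2 mM MgCl2, 0.5 mM EGTA, 2.5 mM DTT, 0.01% Triton X-100; 1 hr RT. ADP-Glo readout: ATP depletion 45 min, conversion/luciferase 30 min, luminescence.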

[8] = biological target: Dual specificity protein kinase CLK4 (Homo sapiens) (UniProt Q9HAZ1); assay: qHTS Assay for Inhibitors of CDC-like Kinase 4 (ADP-FP Assay) (AID 1795); further: nearly all actives have a fitted effect of over 60% in size; further: potency means the concentration at half of the fitted maximal effect
Summary of the method: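 Recombinant Clk4 (6.25 nM) phosphorylated 100 uM RS repeat peptide with 1 uM ATP in 25 mM Tris pH 7.5, 10 mM MgCl2, 0.5 mM EGTA, 2.5 mM DTT, 0.01% Triton X-100 for 1 h. ADP was detected by Transcreener ADP2 competitive fluorescence polarization after 30 min at room temperature.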

[9] = biological target: Ubiquitin carboxyl-terminal hydrolase 1 (Homo sapiens) (UniProt O94782); assay: Inhibitors of USP1/UAF1: Pilot qHTS (AID 504865);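 further: rhodamine fluorescence freed from ubiquitin-rhodamine substrate followed over time; top concentration of the series differs between compounds; on the % scale 0 is the no-effect control and ±100 the full control effect; nearly all actives have a fitted effect of over 35% in size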
Ubiquitin carboxyl-terminal hydrolase 1 (Homo sapiens), sequence (O94782 whole entry, looked up): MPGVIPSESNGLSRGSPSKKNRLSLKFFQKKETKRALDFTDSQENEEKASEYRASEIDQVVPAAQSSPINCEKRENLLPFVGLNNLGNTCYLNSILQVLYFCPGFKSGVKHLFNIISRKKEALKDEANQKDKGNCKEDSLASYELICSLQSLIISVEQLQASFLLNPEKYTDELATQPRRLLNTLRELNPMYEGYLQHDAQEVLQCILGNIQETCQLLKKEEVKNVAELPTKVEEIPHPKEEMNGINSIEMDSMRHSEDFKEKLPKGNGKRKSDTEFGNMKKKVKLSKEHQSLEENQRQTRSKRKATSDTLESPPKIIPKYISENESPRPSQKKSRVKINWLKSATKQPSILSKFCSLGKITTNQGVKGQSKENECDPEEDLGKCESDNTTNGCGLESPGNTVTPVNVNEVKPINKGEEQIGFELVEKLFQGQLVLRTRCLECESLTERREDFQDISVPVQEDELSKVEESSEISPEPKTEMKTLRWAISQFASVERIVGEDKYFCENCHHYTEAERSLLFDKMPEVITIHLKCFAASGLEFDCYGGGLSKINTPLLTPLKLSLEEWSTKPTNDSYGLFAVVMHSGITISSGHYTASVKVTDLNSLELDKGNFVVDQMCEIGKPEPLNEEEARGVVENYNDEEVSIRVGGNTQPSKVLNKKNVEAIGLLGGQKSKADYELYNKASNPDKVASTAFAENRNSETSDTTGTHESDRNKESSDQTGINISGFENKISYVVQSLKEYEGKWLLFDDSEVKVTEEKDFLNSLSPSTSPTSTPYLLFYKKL
Summary of the method: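 USP1/UAF1 complex at 1 nM preincubated 15 min at room temperature with compound, then Ub-Rho substrate added at 150 nM final. Fluorescence (480/540 nm) read kinetically in 50 mM HEPES pH 7.8, 0.5 mM EDTA, 1 mM TCEP, 0.1 mg/ml BSA, 0.01% Tween-20.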

[10] = biological target: Cytochrome P450 1A2 (Homo sapiens) (UniProt P05177); assay: p450-cyp1a2 (AID 410; calls by dose curve; further: potency means the concentration at half of the fitted maximal effect)
Cytochrome P450 1A2 (Homo sapiens), sequence (P05177 whole entry, looked up): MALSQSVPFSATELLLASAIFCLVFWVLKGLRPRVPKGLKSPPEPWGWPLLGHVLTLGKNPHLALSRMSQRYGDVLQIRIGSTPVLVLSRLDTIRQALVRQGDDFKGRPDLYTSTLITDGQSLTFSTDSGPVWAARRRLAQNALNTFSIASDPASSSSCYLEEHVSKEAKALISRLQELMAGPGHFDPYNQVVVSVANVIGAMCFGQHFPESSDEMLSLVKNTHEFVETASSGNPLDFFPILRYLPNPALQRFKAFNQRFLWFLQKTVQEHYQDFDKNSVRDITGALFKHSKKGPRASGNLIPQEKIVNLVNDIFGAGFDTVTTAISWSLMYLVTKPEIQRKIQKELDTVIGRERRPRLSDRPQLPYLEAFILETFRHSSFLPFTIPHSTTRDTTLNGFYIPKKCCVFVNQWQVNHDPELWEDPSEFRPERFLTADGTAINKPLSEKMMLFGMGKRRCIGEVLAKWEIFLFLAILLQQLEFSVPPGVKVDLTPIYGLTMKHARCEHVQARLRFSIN
Summary of the method: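 20nM CYP1A2, 100uM Luciferin-ME (=Km), 100mM KPO4; cpd 10 min RT; +NADPH regen, 60 min RT; stop/detect 20 min; luminescence. Normalized to furafylline 57 uM = full inhibition.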

[11] = NFAT Signaling Pathway (AID 444; active means well fitted curve in either direction with a large enough effect, not every such curve was filed as active;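 further: carbachol stimulus at about its EC50 of 1 µM final; on the % scale 0 is the no-effect control and ±100 the full control effect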); conditions: Jurkat NFAT-bla M1, carbachol, beta-lactamase ratio, 5 h; at 7.69 µM (top of the series) unless noted
Summary of the method: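 Jurkat cells with NFAT-driven β-lactamase reporter and co-expressed M1 receptor, stimulated with carbachol (final 1 uM, ~EC50), compound titration, 5 h at 37 °C. CCF4 loaded 1 h at RT; 460/530 nm ratio gave %activity and AC50.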

[12] = biological target: 3',5'-cyclic-AMP phosphodiesterase 4B (Homo sapiens) (UniProt Q07343); assay: qHTS Assay for Inhibitors of PDE-IV (AID 607; active means well fitted activation curve with a large enough effect in the main read-out, with a control signal flat, not every such curve was filed as active; further: % of control where 0% means no effect)
3',5'-cyclic-AMP phosphodiesterase 4B (Homo sapiens), sequence (Q07343 whole entry, looked up): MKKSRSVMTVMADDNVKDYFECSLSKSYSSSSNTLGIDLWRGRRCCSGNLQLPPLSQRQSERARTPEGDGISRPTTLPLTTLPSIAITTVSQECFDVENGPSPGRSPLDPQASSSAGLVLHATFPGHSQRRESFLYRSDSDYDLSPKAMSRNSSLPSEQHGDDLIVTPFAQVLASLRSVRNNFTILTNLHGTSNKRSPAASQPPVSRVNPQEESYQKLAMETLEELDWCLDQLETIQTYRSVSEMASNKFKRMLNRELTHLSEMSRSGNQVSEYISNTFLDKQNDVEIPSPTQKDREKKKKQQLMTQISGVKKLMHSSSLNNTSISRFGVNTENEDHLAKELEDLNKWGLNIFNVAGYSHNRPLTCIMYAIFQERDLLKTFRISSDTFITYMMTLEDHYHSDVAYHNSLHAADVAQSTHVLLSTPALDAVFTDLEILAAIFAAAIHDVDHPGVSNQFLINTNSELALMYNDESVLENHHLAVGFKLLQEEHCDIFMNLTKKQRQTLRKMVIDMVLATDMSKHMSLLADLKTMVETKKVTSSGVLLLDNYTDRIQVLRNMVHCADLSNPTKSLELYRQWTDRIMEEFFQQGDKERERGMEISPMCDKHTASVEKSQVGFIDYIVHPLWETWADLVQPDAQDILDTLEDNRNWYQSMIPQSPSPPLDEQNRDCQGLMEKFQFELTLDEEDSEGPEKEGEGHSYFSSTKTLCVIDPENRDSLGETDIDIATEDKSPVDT
Summary of the method: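 HEK293 ACTOne cells with CNG channel (1000/well), endogenous PDE4; membrane potential dye, compounds up to 22.9 uM final. Fluorescence Ex 535/Em 590; RO 20-1724 (100 uM final) as reference.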

[13] = biological target: Cytochrome P450 2C9 (Homo sapiens) (UniProt P11712); assay: qHTS Assay for Inhibitors and Substrates of Cytochrome P450 2C9 (AID 883); further: nearly all actives have a fitted effect of over 60% in size; further: potency means the concentration at half of the fitted maximal effect
Cytochrome P450 2C9 (Homo sapiens), sequence (P11712 whole entry, looked up): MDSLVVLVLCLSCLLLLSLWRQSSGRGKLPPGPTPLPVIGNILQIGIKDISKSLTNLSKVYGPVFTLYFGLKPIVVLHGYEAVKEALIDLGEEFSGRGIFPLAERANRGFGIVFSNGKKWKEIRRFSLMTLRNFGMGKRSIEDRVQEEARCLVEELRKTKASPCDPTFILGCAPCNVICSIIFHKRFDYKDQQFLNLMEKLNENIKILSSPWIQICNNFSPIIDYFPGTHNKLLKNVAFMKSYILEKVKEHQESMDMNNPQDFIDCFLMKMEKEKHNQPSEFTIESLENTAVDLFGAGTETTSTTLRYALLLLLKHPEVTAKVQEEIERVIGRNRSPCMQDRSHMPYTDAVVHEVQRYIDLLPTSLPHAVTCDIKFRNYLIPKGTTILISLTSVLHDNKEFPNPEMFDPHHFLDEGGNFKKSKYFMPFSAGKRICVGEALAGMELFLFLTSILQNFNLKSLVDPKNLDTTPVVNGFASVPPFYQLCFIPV
Summary of the method: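 Human CYP2C9 (10nM) with Luciferin-H at 100uM (its KM) in 25mM KPO4; compound preincubated 10 min at 37C, then NADPH regeneration for 60 min at 37C. Luciferin read by luminescence after detection reagent; normalized to 57uM sulphaphenazole as full inhibition.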

[14] = biological target: Glucocorticoid receptor (Homo sapiens) (UniProt P04150); assay: GR-EFC Redistribution (AID 451; calls by dose curve; further: potency means the concentration at half of the fitted maximal effect); conditions: CHO-K1 GR-EFC translocation, beta-gal luminescence, 2 h
Summary of the method: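 CHO-K1 cells expressing nuclear EA and GR-ED fragments of b-gal; compounds titrated up to 46 uM final, 2 h at 37 C. GR nuclear translocation read as complemented b-gal luminescence after 1 h RT detection.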

[15] = biological target: Cytochrome P450 3A4 (Homo sapiens) (UniProt P08684); assay: qHTS Assay for Inhibitors and Substrates of Cytochrome P450 3A4 (AID 884); further: potency means the concentration at half of the fitted maximal effect; nearly all actives have a fitted effect of over 50% in size
Cytochrome P450 3A4 (Homo sapiens), sequence (P08684 whole entry, looked up): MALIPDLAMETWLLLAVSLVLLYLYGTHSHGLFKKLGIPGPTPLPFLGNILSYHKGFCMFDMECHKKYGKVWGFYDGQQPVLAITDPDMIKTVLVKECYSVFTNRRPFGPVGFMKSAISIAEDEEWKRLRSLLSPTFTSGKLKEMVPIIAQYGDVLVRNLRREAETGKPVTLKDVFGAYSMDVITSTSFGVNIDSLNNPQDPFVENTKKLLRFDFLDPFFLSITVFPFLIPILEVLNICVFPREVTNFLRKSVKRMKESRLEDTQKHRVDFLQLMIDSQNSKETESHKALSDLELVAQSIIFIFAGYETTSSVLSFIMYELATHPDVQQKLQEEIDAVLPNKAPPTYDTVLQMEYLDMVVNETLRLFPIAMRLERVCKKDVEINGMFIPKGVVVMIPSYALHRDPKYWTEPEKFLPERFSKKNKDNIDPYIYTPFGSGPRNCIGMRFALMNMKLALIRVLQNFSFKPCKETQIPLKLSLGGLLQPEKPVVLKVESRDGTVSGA
Summary of the method: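 Luminescent readout of luciferin produced by CYP3A4 (20 nM) dealkylation of Luciferin-PPXE, 25 uM (its KM). NADPH-driven reaction ran 60 min at RT after 10 min compound preincubation; data scaled to 57 uM ketoconazole as 100% inhibition.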

[16] = biological target: Cytochrome P450 3A4 (Homo sapiens) (UniProt P08684); assay: qHTS Assay for Activators of Cytochrome P450 3A4 (AID 885); further: nearly all actives have a fitted effect of over 65% in size
Summary of the method: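 Human CYP3A4 dealkylates Luciferin-PPXE to luciferin, which luciferase detection converts to light. Substrate was at its KM (25uM), buffer 200mM KPO4, reaction 60 min at RT.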

[17] = Stat Signaling Pathway (AID 446; active means well fitted curve in either direction with a large enough effect, not every such curve was filed as active)
Summary of the method: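 Normalization used AC90 stimulation (300 pM IL-6) and AC90 inhibition (125 nM pan-JAK inhibitor at 40 pM IL-6). The underlying signal is SIE-driven beta-lactamase in ME-180 cells after 5 h IL-6 exposure with compound.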

[18] = qHTS Assay for Identification of Small Molecule Agonists for Hypoxia Response Element Signaling Pathway (AID 914; active means well fitted activation curve with a large enough effect in the signal ratio, with a control signal flat, not every such curve was filed as active; the % refers to the signal ratio; further: potency means the concentration at half of the fitted maximal effect); conditions: ME-180 (cervical carcinoma) HRE-bla reporter, beta-lactamase ratio, CoCl2, 17 h; activation: active compounds read high
Summary of the method: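 HRE-bla ME-180 assay for agonist-like enhancement of an EC50 CoCl2 stimulus: 17 h at 37 degrees Celsius, CCF4 for 2.5 h, ratiometric 460/530 nm signal converted to %Activity and fitted to AC50.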

CC(C)CN(C[C@@H](O)[C@H](Cc1ccccc1)NC(=O)O[C@H]1CCOC1)S(=O)(=O)c1ccc(N)cc1
inactive: outcome [1]

O=c1c(CCc2ccccc2)nc2cnc(Nc3ccccc3)nc2n1C[C@H]1CCCO1
inactive: Potency [2] > 11.4 µM | activity change, negative = inhibition [3] 16.4% | Potency [4] > 9.22 µM | Potency [5] | Potency [6] | Potency [7] | Potency [8] | Potency [9]

CN1CCN(c2ncc3nc(-c4cn(C)c5ccccc45)c(=O)n(C[C@H]4CCCO4)c3n2)CC1
inactive: Potency [2] > 11.4 µM | activity change, negative = inhibition [3] -8.04% | activity change, negative = inhibition [11] 3.64% | Potency [4] > 46 µM | Potency [12] | Potency [13] | Potency [6] | Potency [7] | Potency [8] | Potency [9]
active: Potency [10] 6.31 µM

Cc1cnc(CNc2ncnc3ccc(-c4ccccc4Cl)cc23)cn1
active: Potency [15] 2.51 µM | Potency [6] 15.8 µM | Potency [7] 14.1 µM | Potency [8] 10 µM
inactive: Potency [2] > 11.4 µM | activity change, negative = inhibition [3] 14.6% | activity change, negative = inhibition [11] 7.91% | Potency [4] > 46 µM | Potency [14] > 46 µM | outcome [16] | Potency [9]

COc1ccc(Oc2ncc3nc(-c4cc(F)cc(F)c4)c(=O)n(C4CC4)c3n2)cc1
inactive: Potency [2] > 11.4 µM | activity change, negative = inhibition [3] -9.27% | activity change, negative = inhibition [11] -5.46% | outcome [17] | Potency [4] > 9.22 µM | Potency [14] > 46 µM | Potency [5] | Potency [12] | Potency [6] | Potency [7] | Potency [8] | Potency [9]

COc1ncc2nc(-c3ccccc3)c(=O)n(CCc3ccccc3)c2n1
inactive: Potency [2] > 11.4 µM | activity change, negative = inhibition [3] -6.17% | activity change, negative = inhibition [11] -3.72% | outcome [17] | Potency [4] > 9.22 µM | Potency [5] | Potency [6] | Potency [7] | Potency [8] | Potency [9]

COc1ccc(Oc2ncc3nc(-c4ccc(F)cc4)c(=O)n(C[C@H]4CCCO4)c3n2)cc1
inactive: Potency [2] > 11.4 µM | activity change, negative = inhibition [3] -23.4% | activity change, negative = inhibition [11] 0.101% | outcome [17] | Potency [4] > 9.22 µM | Potency [14] > 46 µM | Potency [5] | Potency [12] | Potency [6] | Potency [7] | Potency [8] | Potency [9]

CN1CCN(c2ncc3nc(-c4ccccc4)c(=O)n(Cc4cccs4)c3n2)CC1
inactive: Potency [2] > 11.4 µM | activity change, negative = inhibition [3] 7.66% | activity change, negative = inhibition [11] -9.53% | Potency [4] > 9.22 µM | Potency [14] > 46 µM | Potency [12] | Potency [6] | Potency [7] | Potency [8] | Potency [9]

COCCn1c(=O)c(-c2cccs2)nc2cnc(Oc3ccccc3)nc21
inactive: Potency [2] > 11.4 µM | activity change, negative = inhibition [3] 16.7% | Potency [4] > 9.22 µM | Potency [14] > 46 µM | Potency [12] | outcome [16] | Potency [6] | Potency [7] | Potency [8] | Potency [9]
active: Potency [10] 2 µM | Potency [13] 3.98 µM | Potency [18] 3.16 µM

COc1ncc2nc(CCc3ccccc3)c(=O)n(-c3ccccc3)c2n1
inactive: Potency [2] > 11.4 µM | activity change, negative = inhibition [3] -22.4% | activity change, negative = inhibition [11] -14.3% | Potency [4] > 9.22 µM | Potency [14] > 46 µM | Potency [5] | Potency [12] | Potency [6] | Potency [7] | Potency [8] | Potency [9]

COCCn1c(=O)c(-c2cccc(C#N)c2)nc2cnc(Oc3cccc(Cl)c3)nc21
inactive: Potency [2] > 11.4 µM | activity change, negative = inhibition [3] -5.9% | activity change, negative = inhibition [11] -4.85% | Potency [4] > 9.22 µM | Potency [14] > 46 µM | Potency [5] | Potency [12] | Potency [6] | Potency [7] | Potency [8] | Potency [9]

COc1ccc(Oc2ncc3nc(-c4ccc(F)cc4)c(=O)n(CCC#N)c3n2)cc1
inactive: Potency [2] > 11.4 µM | activity change, negative = inhibition [3] -16.1% | activity change, negative = inhibition [11] 1.8% | outcome [17] | Potency [4] > 9.22 µM | Potency [5] | Potency [12] | Potency [6] | Potency [7] | Potency [8] | Potency [9]

COc1ccccc1-c1nccc(NCc2cccs2)n1
inactive: Potency [2] > 2.29 µM | activity change, negative = inhibition [3] 15.8% | activity change, negative = inhibition [11] -12.7% | outcome [17] | Potency [4] > 46 µM | Potency [14] > 46 µM | Potency [5] | Potency [6] | Potency [7] | Potency [8]

COc1cccc(Nc2ncc3ncc(=O)n(CCC#N)c3n2)c1
inactive: Potency [2] > 11.4 µM | activity change, negative = inhibition [3] -26.1% | activity change, negative = inhibition [11] -0.673% | Potency [4] > 9.22 µM | Potency [14] > 46 µM | Potency [5] | Potency [12] | outcome [16] | Potency [9]
active: Potency [10] 1 µM | Potency [6] 6.31 µM | Potency [7] 3.55 µM | Potency [8] 2.51 µM

COc1ccc(-c2nc3cnc(N4CCOCC4)nc3n(-c3ccc(OC)cc3)c2=O)cc1
active: Potency [10] 10 µM | Potency [18] 3.16 µM
inactive: Potency [2] > 11.4 µM | activity change, negative = inhibition [3] -5.89% | outcome [17] | Potency [4] > 9.22 µM | Potency [14] > 46 µM | Potency [12] | Potency [6] | Potency [7] | Potency [8]

COc1cccc(-c2cncnc2NCCN2CCOCC2)c1
active: Potency [10] 15.8 µM | Potency [18] 2.51 µM
inactive: Potency [2] > 11.4 µM | activity change, negative = inhibition [3] 24.4% | outcome [17] | Potency [4] > 46 µM | Potency [14] > 46 µM | Potency [5] | Potency [12] | outcome [16] | Potency [6] | Potency [7] | Potency [8] | Potency [9]
